The whole screen tested about 2,300 compounds, of which about 1,700 (74%) were called active. No rule for the calls is given here. The set was probably picked from earlier hits. Some of the results follow. Entries with a potency or affinity are not part of this list.
experiment: Confirmatory growth inhibition assay, Mycobacterium tuberculosis H37Rv, absence of glycerol (AID 449764); conditions: no glycerol; series mostly up to 100 µM;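 also: growth read after 7 days of incubation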

| Compound | outcome |
| --- | --- |
| Nc1nc(-c2cccc(F)c2)cs1 | inactive |
| c1ccc(NNC2=NCCCCC2)cc1 | inactive |
| Cc1ccc(CN2CCN(Cc3ccc(-n4cccn4)cc3C)CC2CCO)cc1 (stereo not drawn) | inactive |
| C/C(=N\N(Cc1ccccc1)c1ccccc1)c1ccncc1 | inactive |
| O=C(NCc1ccc2c(c1)OCO2)c1c(O)nc2sccn2c1=O | inactive |
| O=C(CCN1C(=O)/C(=C/c2ccccc2Cl)SC1=S)N1CCCC1 | inactive |
| CCOC(=O)C1CCN(C(=O)c2ccc3c(c2)NC(=O)/C(=C/c2ccccc2)S3)CC1 | inactive |
| Clc1ccc(-c2ccc(C=Nc3ccc(N4CCOCC4)cc3)o2)c(Cl)c1 | inactive |
| O=C(C[n+]1ccccc1)NNc1ccccc1 | inactive |
| O=C(c1ccccc1)c1c[nH]c(C(=O)NNc2ccccc2)c1 | inactive |
| O=C(CSc1nc(Nc2ccccc2)nc(N2CCOCC2)n1)Nc1cc(Cl)ccc1O | inactive |
| CCOC(=O)c1cn[nH]c1N | inactive |
| O=C(NNc1ccc([N+](=O)[O-])cc1)c1ccco1 | inactive |
| CC(C)Oc1ccc(NC(=O)Oc2ccccc2)cc1 | inactive |
| COC(=O)C(NC(=O)c1ccc(OC)cc1)(Nc1ncc(S(=O)(=O)c2ccc([N+](=O)[O-])cc2)s1)C(F)(F)F (stereo not drawn) | inactive |
| N#C/C(=C1\CCCN1)c1nc(-c2ccccc2)cs1 | inactive |
| COC(=O)c1ccc(N/N=C/c2cc([N+](=O)[O-])cc(OC)c2O)cc1 | inactive |
| O=C(c1ccco1)N1CCN(C(=O)C2CC(c3ccc(Cl)c(Cl)c3)=NO2)CC1 (stereo not drawn) | inactive |
| CCCSC1=C(C#N)C(c2ccc(Cl)cc2Cl)CC(=O)N1 (stereo not drawn) | inactive |
| COc1ccc(S(=O)(=O)N(C)CC(=O)NCCCn2ccnc2)cc1Cl | inactive |
| CC1CCC/C(=N\NC(=S)Nc2ccccc2)C1 (stereo not drawn) | inactive |
| Cc1nn(-c2ccccc2)c(Cl)c1/C=N/NC(=O)c1ccc(CNc2ccccc2)o1 | inactive |

| Compound | outcome |
| --- | --- |
| Cc1cc(/C=C(/C#N)c2cccc(F)c2)c(C)n1-c1cccnc1 | inactive |
| COc1ccc2[nH]c(=O)c(CNc3cccc(C)c3)cc2c1 | inactive |
| CCOC(=O)c1ccc(NC(=O)CSc2ccc(-c3cccnc3)nn2)cc1 | inactive |
| CC1(C)CN(c2ccccc2)N(C(=O)c2ccc(C#N)cc2)C1=O | inactive |
| C(=N\N1CCN(C2c3ccccc3-c3ccccc32)CC1)/c1ccccn1 | inactive |
| CC(=O)c1ccc2c(c1)C1C(Cl)C(Sc3ccccc3[N+](=O)[O-])CC1C(c1ccccc1)N2 (stereo not drawn) | inactive |
| Cc1cn(-c2ccc(Br)cc2)[nH]c1=O | inactive |
| Nc1cnccc1C(=O)O | inactive |
| CC(NC(=O)c1ccccc1Br)C1CC2CCC1C2 (stereo not drawn) | inactive |
| O=C(NC1CCCCC1)C1CC(=O)N(c2cccc([N+](=O)[O-])c2)C1 (stereo not drawn) | inactive |
| Nn1c(SCc2ccccc2)nc2ccccc21 | inactive |
| COc1ccc(-c2oc3ncnc(NCCCN4CCOCC4)c3c2-c2ccc(OC)cc2)cc1 | inactive |
| O=c1[nH][nH]cc1C=Nc1ccc(Oc2ccccc2)cc1 | inactive |
| COc1ccc(NC(=O)C2C3C=CC(O3)C2C(=O)NCc2cccnc2)cc1 (stereo not drawn) | inactive |
| CC1CN(C(=S)SCC(=O)c2ccc([N+](=O)[O-])cc2)CC(C)O1 (stereo not drawn) | inactive |
| N#CC(c1cccc(Cl)c1)c1ccc2c(C(F)(F)F)cc(C(F)(F)F)nc2n1 (stereo not drawn) | inactive |
| CCc1n[nH]c(=S)n1/N=C/c1ccc(-c2ccc(Br)cc2)o1 | inactive |
| CCCCOC(=O)c1ccc(NC(=S)NC(=O)c2c(Br)c(C)nn2C)cc1 | inactive |
| CCn1c(SCC(=O)N(C)CCC#N)nc2cc(S(=O)(=O)N3CCOCC3)ccc21 | inactive |
| COC(=O)C1=C(C)NC(=O)/C1=C\c1cc(C)n(-c2cccc(C)c2)c1C | inactive |
| O=C(c1ccc(C#Cc2ccccc2)o1)N1CCN(c2ccccn2)CC1 | inactive |
| O=C(O)Cc1cnc[nH]1 | inactive |

| Compound | outcome |
| --- | --- |
| Cc1cc(/C=C/C(=O)O)c(C)n1-c1ccc(Cl)cc1 | inactive |
| O=C(CCN1C(=O)C2C3C=CC(C3)C2C1=O)Oc1ccc2ccccc2c1 (stereo not drawn) | inactive |
| Cc1cc(C2=NNC(=NC3CCCCC3)SC2)c(C)n1-c1c(C)n(C)n(-c2ccccc2)c1=O | inactive |
| COC(=O)c1cccc(OC(N)=O)c1 | inactive |
| CCOc1ccc(-n2c(O)c(/C=N/Nc3nnc(C)c(=O)[nH]3)c3ccccc3c2=O)cc1 | inactive |
| CN(C)S(=O)(=O)c1cccc(NC(=O)CCc2nc3sc4c(c3c(=O)[nH]2)CCCC4)c1 | inactive |
| COc1cccc(NC(=O)Nc2nc(SC(C)(C)C)ns2)c1 | inactive |
| Nc1ccc(-c2nc3ccc(-c4nc5ccccc5o4)cc3[nH]2)cc1 | inactive |
| CC(C)(C)c1nc(SCC(=O)Nc2nc3c(s2)CCCC3)c2ccccc2n1 | inactive |
| O=C(Nc1cc(Oc2ccccc2)cc([N+](=O)[O-])c1)C12CC3CC(C1)CC(n1cnc(Cl)n1)(C3)C2 | inactive |
| C/C(=N\NC(=O)c1cc2c(s1)CCC(C)C2)c1ccncc1 (stereo not drawn) | inactive |
| CCC1(c2ccccc2)NC(=O)N(CC(=O)Nc2ccc(S(=O)(=O)NC3=NCCCCC3)cc2)C1=O (stereo not drawn) | inactive |
| Nc1cc(C(=O)OCC(=O)NNC(=O)c2cccs2)ccc1Cl | inactive |
| CSc1ccc(CNC(=O)C2Cc3cc(S(=O)(=O)N4CCCCC4)ccc3N2C(C)=O)cc1 (stereo not drawn) | inactive |
| Nc1ncc2[nH]cnc2n1 | inactive |
| O=C(COc1cc(O)c2c(=O)c3ccccc3oc2c1)OCc1ccccc1 | inactive |
| CCCc1ccc(OCc2ccccc2)c2c(=O)cc(C(=O)OCC)oc12 | inactive |
| O=C(c1cc([N+](=O)[O-])ccc1N1CCOCC1)N1CCN(S(=O)(=O)c2cc(Cl)ccc2Cl)CC1 | inactive |
| Cc1ccc(NC(=O)C2CCN(S(=O)(=O)c3ccc4c(c3)NC(=O)C(C)S4)CC2)c(Cl)c1 (stereo not drawn) | inactive |
| COc1ccc2c(C)nc(Nc3nc(C)c(C)c(=O)[nH]3)nc2c1 | inactive |
| COc1ccc(N/C=C/c2nc(SC)nnc2C)cc1 | inactive |
| COc1ccc(Oc2ccc(N/C=C/C(=O)C(C)(C)C)cc2)cc1 | inactive |

| Compound | outcome |
| --- | --- |
| CCCOc1ccc(C(=O)c2nc3c(n2O)CCCCC3)cc1 | inactive |
| CCCc1ncc(CN2CCCC(C(=O)Nc3ccc(-c4cccc(OC)c4)cc3)C2)cn1 (stereo not drawn) | inactive |
| N/C(=N\OC(=O)CCC1CCCC1)c1cccc([N+](=O)[O-])c1 | inactive |
| Cc1ccccc1C(=O)Nc1ccc(N(C)C)c2ccccc12 | inactive |
| O=C(N/N=C/c1ccc(Br)s1)c1cccs1 | inactive |
| CCn1nnc(-c2ccc(N)cc2)n1 | inactive |
| COc1ccc(N2CN=C3SCC(=O)N3C2)cc1 | inactive |
| COc1ccc(C(C(O)C(=O)c2c[nH]c3ccccc23)N2CCN(c3ccc(OC)cc3)CC2)cc1 (stereo not drawn) | inactive |
| CCOc1ccc(NC(=S)NC23CN4CN(CN(C4)C2)C3)cc1 | inactive |
| CCOC(=O)c1ccc(OC(=O)CCCCCN=C(N)N)cc1 | inactive |
| COc1ccccc1C(=O)NC(=Nc1nc2ccccc2o1)NC(=O)c1ccccc1OC | inactive |
| O=C(CN1CCN(c2ccc(F)cc2)CC1)N1CCC(Cc2ccccc2)CC1 | inactive |
| CC(=Nc1ccc(C)c(C)c1)C1=C(O)CSC1=O | inactive |
| CCOc1ccc(S(=O)(=O)N2CCN(C(=O)c3cc4c(s3)CCCC4)CC2)cc1 | inactive |
| COc1ccc(NC(NC(=O)c2ccc(OC)cc2)C(Cl)(Cl)Cl)cc1 (stereo not drawn) | inactive |
| COc1ccc(-c2ccc(=O)n(Cc3c(F)cccc3Cl)n2)cc1 | inactive |
| Cc1nc2ccc(NC(=O)N(C(C)C)C(C)C)cc2s1 | inactive |
| CCOc1[nH]n(-c2ccccc2)c(=O)c1C=Nc1ccc(OC)cc1 | inactive |
| O=C(Sc1nnc(-c2ccccc2)o1)N1c2ccccc2Sc2ccccc21 | inactive |
| O=C(CCN1C(=O)C2CCCCC2C1=O)Nc1nc(-c2ccc(F)c(F)c2)cs1 (stereo not drawn) | inactive |
| COc1ccc(OCc2nnc3n2N=C(c2ccccc2)C(CC(=O)O)S3)cc1 (stereo not drawn) | inactive |
| COc1ccc(NC(=O)c2ccc(Cl)c(S(=O)(=O)N3CCc4ccccc4C3)c2)cn1 | inactive |

| Compound | outcome |
| --- | --- |
| CCOc1ccc(N(C(=O)/C=C/C(=O)Nc2cc(C)on2)C(C(=O)NC2CCCC2)c2ccccc2C)cc1 (stereo not drawn) | inactive |
| CC(C)Cn1[nH]c2c3c(ccc2c1=O)C(=O)c1ccccc1C3=O | inactive |
| Cc1ccc(C(=O)Nc2cccc(C(F)(F)F)c2)cc1Nc1ncnc2nc[nH]c12 | inactive |
| Cc1ccc(Cl)cc1N1CCN(Cc2nc3ccsc3c(=O)[nH]2)CC1 | inactive |
| COc1ccc(-c2cc3ccccc3oc2=O)cc1NC(=O)c1ccc([N+](=O)[O-])o1 | inactive |
| COc1ccc(N2CCN(c3ccnc4cc(Cl)ccc34)CC2)cc1 | inactive |
| Fc1ccc(N/N=C2/CC(c3ccccc3)Oc3ccccc32)c(F)c1 (stereo not drawn) | inactive |
| Oc1ccc2cc(Br)ccc2c1CN1CCCC1 | inactive |
| COc1ccc(-c2nc3ccccn3c2CN2CCN(c3ccccc3F)CC2)cc1 | inactive |
| CCOC(=O)C(=NC1CCS(=O)(=O)C1)NNc1ccc(Br)cc1 (stereo not drawn) | inactive |
| CCOc1ccc(NC(C)c2cc(Cl)ccc2O)cc1 (stereo not drawn) | inactive |
| Brc1cccc2sc(N3CCN(c4ccccc4)CC3)nc12 | inactive |
| NC(=O)/C(=N\OC(=O)c1ccco1)c1nc(-c2ccc(Br)cc2)cs1 | inactive |
| Cc1cccc(C)c1OCC(O)CN1CCC(CN2C(=O)c3cccc4cccc(c34)C2=O)CC1 (stereo not drawn) | inactive |
| CC1(C)SC(=S)N(NC(=O)Nc2cccc3ccccc23)C1N(O)C(=O)Nc1ccccc1 (stereo not drawn) | inactive |
| O=[N+]([O-])c1nn(-c2ccc(Cl)cc2)n(O)c1=NCc1cccnc1 | inactive |
| CCCCCCC(=O)N/N=C/c1ccc(Br)cc1 | inactive |
| CCCCCCSc1nsc(NC(=O)CC(C)C)n1 | inactive |
| CCOc1ccc(NC(=S)Nc2cc(-c3ccccc3)[nH]n2)cc1 | inactive |
| COC(=O)Cc1ccc(NC(=S)Nc2ccccn2)cc1 | inactive |
